In PubChem BioAssay one finds z-score data, which are given here for 35 molecules.

Unmarked numbers belong to inactive results. Calls of active or inactive are those of the source.

A short description of one assay: plasmodial surface anion channel blockers, osmotic lysis – cell-based, P. falciparum Indochina, OD700, 1 h, primary screen (AID 1154). Conditions: P. falciparum Indochina infected RBC osmotic lysis, higher = more signal, called active from +8 up or from −8 down.
Consider `O=C1c2ccccc2[C@](Cc2ccccc2I)(C(=O)O)[C@H](c2ccc(CO)cc2)N1Cc1ccccc1`, for which the z-score is 4.42. The same measure, in the same setting: the value for `COCC(=C=CC[C@@H](O)c1cccc(OCCO)c1)C[C@@H](O)COCc1ccccc1` was 8.33 (active); that for `C[N+](C)(C)CCCCCCNC(=O)[C@@H]1C[C@@H]2C(=O)N[C@@H](Cc3ccccc3)C(=O)N2[C@@H]1c1ccc(O)cc1` was 3.42.

With `COCCOC(=O)N1C(=O)[C@@]2(c3ccccc31)[C@H](c1ccc(OCCO)cc1)N1[C@H](c3ccccc3)[C@H](c3ccccc3)OC(=O)[C@H]1[C@@H]2C(=O)N1CCN(c2ncccn2)CC1`, the z-score was 22.1 (active).

As for `COCCOC(=O)N1C(=O)[C@@]2(c3cc(C#CCCO)ccc31)[C@H](c1ccccc1OCCO)N1[C@H](c3ccccc3)[C@H](c3ccccc3)OC(=O)[C@H]1[C@@H]2C(=O)N1CCc2cc(OC)c(OC)cc2C1`, the z-score was 2.43. Take `C=CCC(OC(C)=O)[C@@H]1[C@@H](N(Cc2cc3ccccc3o2)C(=O)Cc2ccc(OC)cc2)c2cc(OCCCO)ccc2N1C(=O)Cc1ccc(OC)cc1` (stereo partly drawn): the z-score was 2.19. For `CC(C)C[C@H]1NC(=O)[C@@]23C(=O)N[C@@H](Cc4ccccc4)C2[C@H](C)[C@@]2(C)O[C@H]2C3/C=C/C/C=C\CNC(=O)[C@@H]2CCCN2C1=O` (stereo partly drawn), the z-score was 0.0869.

In the case of `COCCOC(=O)N1C(=O)[C@@]2(c3cc(C#CCC(C(=O)OC)C(=O)OC)ccc31)[C@H](c1ccc(OCCO)cc1)N1[C@H](c3ccccc3)[C@H](c3ccccc3)OC(=O)[C@H]1[C@@H]2C(=O)N1CCCCCCC1`, the z-score was 3.66. On to `COCC(=C=CC[C@@H](O)c1ccc(OCCO)cc1)C[C@@H](O)COCc1ccccc1`, for which the z-score is 7.41. Consider `COC(=O)[C@@H]1N=C(c2ccc(OCCCO)cc2)O[C@@H]1c1ccccc1CN=[N+]=[N-]`, for which the z-score was 25 (active). As to `C=C(COC)C(=O)CC[C@@H](OC(C)=O)c1ccc(OCCO)cc1`, the z-score was 2.52.

Regarding `O=C(NCCO)C1=C[C@H](Oc2ccccc2I)[C@@H](O)[C@H](NCc2ccc(F)cc2)C1`, the z-score was 5.38. Turning to `O=C1O[C@@H](c2ccccc2)[C@@H](c2ccccc2)N2[C@@H](c3ccc(OCCO)cc3)[C@]3(C(=O)Nc4ccc(C#CCCO)cc43)[C@@H](C(=O)Nc3nc4ccccc4s3)[C@H]12`, the z-score was 1.01. Same read-out and setting: then `NCCCC[C@@H]1NC(=O)[C@H]2C[C@@H](C(=O)O)[C@@H](c3cccc(OCCO)c3)N2C1=O`, with -1.87. In the case of `COCCOC(=O)N1C(=O)[C@@]2(c3cc(C#CCCO)ccc31)[C@H](C(=O)N1CCc3cc(OC)c(OC)cc3C1)[C@H]1C(=O)O[C@H](c3ccccc3)[C@H](c3ccccc3)N1[C@@H]2c1ccccc1OCCO`, the z-score was 3.62. With `COC(=O)[C@@]1(Cc2ccccc2)[C@@H]2[C@@H](CC(=O)[C@H]2CC(=O)C(=O)N(C)C)CN1C(=O)c1ccccc1`, the z-score is 2.19.

For the molecule `O=C1O[C@H](c2ccccc2)[C@H](c2ccccc2)N2[C@H]1[C@@H](C(=O)N1CCN(c3ncccn3)CC1)[C@]1(C(=O)Nc3ccccc31)[C@H]2c1ccc(O)cc1`, the z-score was 1.24. As to `CCOC(=O)C1=CC[C@@H](c2ccccc2Cl)N(S(=O)(=O)c2ccc(C)cc2)[C@H]1c1cccc(OC)c1`, the z-score was 1.23.

A further assay is described as follows: plasmodial surface anion channel blockers, osmotic lysis – cell-based, P. falciparum Indochina, OD700, 2 h, primary screen (AID 1155).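 Also: lysis reports solute entry through the parasite surface anion channel PSAC.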 Conditions: P. falciparum Indochina infected erythrocytes, higher = more signal, called active from +8 up or from −8 down.
For `Cc1ccccc1C(O)C1C=CC2C(=O)N(c3ccccc3)C(=O)C2N1Nc1ccccc1F` (stereo not drawn), the z-score was 2.28. With `COC(=O)[C@@]1(CCS(=O)(=O)c2ccccc2)N=C(c2ccc(OCCCO)cc2)O[C@H]1c1ccccc1N=[N+]=[N-]`, the z-score was 22.3 (active). As for `C=C(CCCC)C(=O)CC[C@H](OC(=O)c1cccnc1)c1ccc(CO)o1`, the z-score was 0.101. With `COCCOC(=O)N1C(=O)[C@@]2(c3cc(C#CC4(O)CCCCCC4)ccc31)[C@H](c1ccc(OCCO)cc1)N1[C@H](c3ccccc3)[C@H](c3ccccc3)OC(=O)[C@H]1[C@@H]2C(N)=O`, the z-score was 1.89.

`CN(C)C(=O)[C@]1(Cc2ccccc2)N=C(c2ccc(OCCCO)cc2)O[C@@H]1c1ccccc1`: the z-score was 23.9 (active). In the case of `COc1ccc(C#Cc2ccc3c(c2)[C@]2(C(=O)N3)[C@H](C(=O)Nc3nc4ccccc4s3)[C@H]3C(=O)O[C@H](c4ccccc4)[C@H](c4ccccc4)N3[C@@H]2c2ccc(OCCO)cc2)cc1`, the z-score was 1.41.

Consider `CCOC(=O)C[C@H]1[C@H](OC(=O)c2ccc(C(=O)c3ccccc3)cc2)[C@@H](NC(=O)c2ccc3ccccc3c2)c2cc(OCCCO)ccc2N1C(=O)c1ccc2ccccc2n1`, for which the z-score was 1.32. As to `CN(C)CCCCNC(=O)[C@H]1C[C@H]2C(=O)N[C@@H](Cc3ccccc3)C(=O)N2[C@H]1c1cccc(OCCO)c1`, the z-score is -0.546. Regarding `C=C(CC1([C@@H](NP(=O)(c2ccccc2)c2ccccc2)[C@H]2C[C@@H]2CCN(C(=O)OCC)S(=O)(=O)c2ccc(C)cc2)CC1)c1ccccc1`, the z-score is 0.939. Regarding `C=C(CCCC)/C(=C/C[C@H](OC(C)=O)c1cccc(OCCO)c1)c1cc(C(=O)OC)ccc1OC`, the z-score was 3.75. On to `C=CCNC(=O)[C@H]1[C@@H]2C(=O)O[C@@H](c3ccccc3)[C@@H](c3ccccc3)N2[C@@H](c2ccccc2OCCO)[C@]12C(=O)N(C(=O)OCCOC)c1ccccc12`, for which the z-score was 1.1.

Consider `O=C1OCCC/C=C\[C@H]2OC34C=CCN(Cc5ccccc5)C(=O)[C@H]3N(CCCCCO)C(=O)[C@@H]4C12` (stereo partly drawn), for which the z-score was -0.172. Take `CC(C)(C)OC(=O)CC[C@]1(C(=O)N2CCOCC2)N=C(c2ccc(OCCCO)cc2)O[C@H]1c1ccccc1CN=[N+]=[N-]`: the z-score is 1.71.

On to `CCCC=C(CCC)[C@@H](NC(=O)c1ccco1)c1ccc(C(=O)OC)cc1`, for which the z-score was 0.324. With `COC(=O)c1c(CC[C@@H](CO)NC(=O)N[C@@H](Cc2ccccc2)Cn2cc(-c3cncn3C)nn2)oc(C(C)=O)c1C(=O)OC`, the z-score was -0.182.

As for `COC(=O)[C@@]1(Cc2ccc(OC)cc2)[C@H]2c3cc(C(=O)N(C)C)n(Cc4ccsc4Br)c3C[C@H]2CN1C(=O)c1ccccc1`, the z-score was 1.16.

Take `C=CCC(OC(C)=O)[C@@H]1[C@@H](N(Cc2ccc(-c3ccccc3)cc2)C(=O)c2ccc(-c3ccccc3)cc2)c2cc(OCCCO)ccc2N1C(=O)c1ccc2ccccc2n1` (stereo partly drawn): the z-score was 0.078.

Consider `O=C1c2ccccc2[C@](Cc2ccccc2I)(C(=O)O)[C@H](c2ccc(CO)cc2)N1Cc1ccccc1`, for which the z-score is -0.579. Still for that read-out and setting: then `COCC(=C=CC[C@@H](O)c1cccc(OCCO)c1)C[C@@H](O)COCc1ccccc1`, with -1.22; and `C[N+](C)(C)CCCCCCNC(=O)[C@@H]1C[C@@H]2C(=O)N[C@@H](Cc3ccccc3)C(=O)N2[C@@H]1c1ccc(O)cc1`, with 0.0655. On to `COCCOC(=O)N1C(=O)[C@@]2(c3ccccc31)[C@H](c1ccc(OCCO)cc1)N1[C@H](c3ccccc3)[C@H](c3ccccc3)OC(=O)[C@H]1[C@@H]2C(=O)N1CCN(c2ncccn2)CC1`, for which the z-score is 6.25. Turning to `COCCOC(=O)N1C(=O)[C@@]2(c3cc(C#CCCO)ccc31)[C@H](c1ccccc1OCCO)N1[C@H](c3ccccc3)[C@H](c3ccccc3)OC(=O)[C@H]1[C@@H]2C(=O)N1CCc2cc(OC)c(OC)cc2C1`, the z-score is 1.97.

On to `C=CCC(OC(C)=O)[C@@H]1[C@@H](N(Cc2cc3ccccc3o2)C(=O)Cc2ccc(OC)cc2)c2cc(OCCCO)ccc2N1C(=O)Cc1ccc(OC)cc1` (stereo partly drawn), for which the z-score is 0.297. For `CC(C)C[C@H]1NC(=O)[C@@]23C(=O)N[C@@H](Cc4ccccc4)C2[C@H](C)[C@@]2(C)O[C@H]2C3/C=C/C/C=C\CNC(=O)[C@@H]2CCCN2C1=O` (stereo partly drawn), the z-score is -0.26. The same measure, in the same setting: then `COCCOC(=O)N1C(=O)[C@@]2(c3cc(C#CCC(C(=O)OC)C(=O)OC)ccc31)[C@H](c1ccc(OCCO)cc1)N1[C@H](c3ccccc3)[C@H](c3ccccc3)OC(=O)[C@H]1[C@@H]2C(=O)N1CCCCCCC1`, with 1.98; and `COCC(=C=CC[C@@H](O)c1ccc(OCCO)cc1)C[C@@H](O)COCc1ccccc1`, with 0.416.

In the case of `COC(=O)[C@@H]1N=C(c2ccc(OCCCO)cc2)O[C@@H]1c1ccccc1CN=[N+]=[N-]`, the z-score is 9.39 (active).

For the molecule `C=C(COC)C(=O)CC[C@@H](OC(C)=O)c1ccc(OCCO)cc1`, the z-score is 0.27. `O=C(NCCO)C1=C[C@H](Oc2ccccc2I)[C@@H](O)[C@H](NCc2ccc(F)cc2)C1`: the z-score is 1.82. Take `O=C1O[C@@H](c2ccccc2)[C@@H](c2ccccc2)N2[C@@H](c3ccc(OCCO)cc3)[C@]3(C(=O)Nc4ccc(C#CCCO)cc43)[C@@H](C(=O)Nc3nc4ccccc4s3)[C@H]12`: the z-score was -0.0042. In the case of `NCCCC[C@@H]1NC(=O)[C@H]2C[C@@H](C(=O)O)[C@@H](c3cccc(OCCO)c3)N2C1=O`, the z-score was -0.195. As to `COCCOC(=O)N1C(=O)[C@@]2(c3cc(C#CCCO)ccc31)[C@H](C(=O)N1CCc3cc(OC)c(OC)cc3C1)[C@H]1C(=O)O[C@H](c3ccccc3)[C@H](c3ccccc3)N1[C@@H]2c1ccccc1OCCO`, the z-score is 0.928.

For the molecule `COC(=O)[C@@]1(Cc2ccccc2)[C@@H]2[C@@H](CC(=O)[C@H]2CC(=O)C(=O)N(C)C)CN1C(=O)c1ccccc1`, the z-score was 0.543.

With `O=C1O[C@H](c2ccccc2)[C@H](c2ccccc2)N2[C@H]1[C@@H](C(=O)N1CCN(c3ncccn3)CC1)[C@]1(C(=O)Nc3ccccc31)[C@H]2c1ccc(O)cc1`, the z-score was 1.01.

Regarding `CCOC(=O)C1=CC[C@@H](c2ccccc2Cl)N(S(=O)(=O)c2ccc(C)cc2)[C@H]1c1cccc(OC)c1`, the z-score was 1.16.
